# According to ChEMBL document CHEMBL4513216, “Probing the Open Global Health Chemical Diversity Library for Multistage-Active Starting Points for Next-Generation Antimalarials” (ACS Infect Dis, 2020):
# The campaign covered roughly 69,000 compounds. About 8,600 (12%) showed an effect of 50% or more. The sample holds strong results, similar compounds and a random draw of the others, so the mix is not that of the screen.
# System: Plasmodium berghei
# Assay: Screen against P. berghei liver stage (PbLuc), transformed with Luciferase, at 10uM
# Format: functional, HepG2
# Details: tested at 10 uM
row,Structure (SMILES),INHIBITION [%]
1,Cc1noc(CNc2ccc(CC(=O)N3CCSCC3)cc2)n1,32.5
2,COCc1ccc(C(=O)N2CCC(Oc3ccccc3OC)CC2)s1,-3.83
3,CN(C)CCCNC(=O)c1ccccc1NC(=O)c1cc(Cl)ccc1Cl,27.6
4,Cc1cc(C)c2c(OCC(=O)N(C)CC(=O)NC(C)C)nn(C)c2n1,-0.275
5,Cn1ccnc1CN1CCC(CNS(=O)(=O)c2cccnc2)C1 (centres undefined),58.3
6,Cc1cc(C)n(C2CCCN(C(=O)c3cc(C4CC4)on3)C2)n1 (centres undefined),14.4
7,CCCc1nc(N(C)CCc2noc(C(C)C)n2)c2cnn(C)c2n1,42.3
8,CN(C)S(=O)(=O)N1C[C@H]2CCC[C@@]2(COCc2cccnc2)C1,-136
9,Cc1cc(Cc2ccc(S(=O)(=O)N3CCCC3)cc2)c(=O)[nH]n1,20.9
10,CCn1cc(NC(=O)C2CCN(Cc3nc(C)c(C)s3)CC2)cn1,55.6
11,CCN1CCC12CCN(C(=O)c1ccsc1)C2 (centres undefined),-30
12,CC(C)N(C)Cc1cc(=O)n2c(n1)CN(S(=O)(=O)C1CC1)CCC2,25.6
13,CC(C)n1nc2c(cc1=O)CN(CCOc1cccc(C#N)c1)CC2,23.1
14,Cc1ccoc1C(=O)NC1CCN(Cc2csc3c(F)cccc23)CC1,87.4
15,COc1cc(CN2CCCCCC2c2cccs2)cc(OC)c1O (centres undefined),50.8
16,c1ccc(CN2CC[C@@H]3O[C@H](COCc4ccncc4)CC[C@@H]32)nc1,14.8
17,COc1ccccc1C1CNC(=O)c2nc(-c3cnn(C)c3)[nH]c2C1 (centres undefined),-36.5
18,CC(=O)Nc1nc(C(=O)NC(C)c2ccc(F)cc2)cs1 (centres undefined),-45.2
19,COCCNC(=O)[C@H]1C[C@@H]2CCN(c3ncccn3)C[C@H]2O1,-56.7
20,Cn1ncc2c(NCC3CCCN3c3cccnn3)ncnc21 (centres undefined),21.5
21,Cc1c(COC(C)C)cccc1NC(=O)N1CCC(N2CCCC2)C1 (centres undefined),36.3
22,CCC1(CC)CC(=O)N(CC(O)c2ccc(Cl)cc2)C1=O (centres undefined),7.3
23,COc1coc(CN2CCCC(CCc3ccc(F)cc3)C2)cc1=O (centres undefined),73.5
24,Cc1nc(-c2cc(Cl)c3c(c2)CC(CN)O3)c[nH]1 (centres undefined),24.4
25,CN1CCN(c2ccccc2NC(=O)NCC[S+](C)[O-])CC1 (centres undefined),39.3
26,O=C(Cn1ccc2ccc(F)cc21)NCc1ccc(C(=O)O)cc1,6
27,NCCSc1nccc(-c2cnc(C3CC3)nc2-c2ccco2)n1,75.3

row,Structure (SMILES),INHIBITION [%]
1,CN1C[C@@H](C(=O)NC(C)(C)C)[C@@]2(CCc3ccccc3C(=O)N2)C1,16.5
2,COc1cc(F)c(NC(=O)N(C)Cc2cc(C)on2)cc1F,52.6
3,CCc1ccc(CN(C)C(=O)C2CC(=O)N(c3cccc(O)c3)C2)nc1 (centres undefined),32.1
4,CCn1nc(C)c2nc(C)nc(NCCc3ccccc3)c21,46.4
5,COCCNC(=O)C[C@@H]1COC[C@H]2CN(C(=O)COC)C[C@@H]12,13.1
6,CC(NC(=O)NCC1(c2ccc(F)cc2)CC1)c1nncn1C (centres undefined),31.9
7,CC(C)NC1CCc2c(ccc(=O)n2CCN(C)C)C1 (centres undefined),-33
8,CCN(c1ccc(C(=O)N2CCCC2c2cnn(C)c2)cn1)C(C)C (centres undefined),48.4
9,O=S(=O)(CC1CCCO1)Nc1cc(Cl)ccc1-n1cccn1 (centres undefined),-15.5
10,CC(=O)N1CCCN(C(=O)NC(C)c2ccc(C)o2)CC1 (centres undefined),11.3
11,CCn1nc(C)c2nnn(CC(=O)Nc3ccc(C)c(C)c3)c(=O)c21,11
12,CCN(CC)C(=O)Cn1ccc2cc(NC(=O)C3CCCCC3)ccc21,-3.202
13,COc1ccc(CN)c(OC(F)F)c1,48.9
14,O=C(Cn1ccc2ccc(Br)cc21)NCc1ccc(C(=O)O)cc1,-30.8
15,Cc1ccc(N2CCC3(CCN(Cc4ccccn4)CC3)CC2)nn1,-42.6
16,O=S(=O)(NCCCn1cncn1)c1ccc2c(c1)CCO2,44.9
17,CN(C)CCN1CC(C(=O)NCc2cn3cccnc3n2)CC1=O (centres undefined),23.9
18,COc1ccc(S(=O)(=O)C2CCN(C(=O)c3cc(C)cs3)CC2)cc1,65.2
19,Cc1nccn1-c1ccc(C(C)NCc2ncc[nH]2)cc1 (centres undefined),50
20,CCc1cc(CN(C)C(=O)C2CC(=O)N(c3cccc(O)c3)C2)on1 (centres undefined),66.6
21,CCCNC(=O)CN1CCC(NCc2csc(C(C)C)n2)CC1,-16.8
22,Cc1c[nH]c(C2CN(Cc3ccccc3C(=O)O)CCO2)n1 (centres undefined),26.7
23,CN(C)C(=O)CO[C@H]1CN(Cc2ccsc2)[C@@H]2COC[C@H]12,-0.284
24,CN(Cc1ccccc1O)CC1CCCN(CCc2ccc(Cl)cc2)C1 (centres undefined),5.36
25,Cc1noc([C@@H]2C[C@H]3OCC[C@H]3N(S(=O)(=O)c3cccnc3)C2)n1,30.1
26,CCOC(=O)C(C)Nc1cccc(COCc2ccco2)c1 (centres undefined),12.1
27,NC(=O)C1CCN(C(=O)NC2CCN(CC3CCCC3)C2)CC1 (centres undefined),7.83
